Measurements taken from PubChem BioAssay (Tox21).
Records with an inconclusive call do not appear. Activity calls are given as the source filed them. The call rests on the fitted dose curve; in most records, active means well fitted curve in the direction sought with a large enough effect in the repeat runs; inconclusive means weak or mixed curves; inactive means no such curve, though single readings can be large; an effect the other way counts as inactive or inconclusive.

What was measured:
[1] = qHTS RealTime-Glo MT Cell Viability Assay in HEK293 cells - 16 hour (AID 1224872); further: nearly all actives have a fitted effect of over 50% in size; further: potency means the concentration at half of the fitted maximal effect; on activity change, negative = cytotoxicity: top concentration of the series differs between compounds
Procedure, shortened: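 Homogeneous bioluminescent viability format in HEK293 cells (600 cells/well). Following 5 h at 37 C/5% CO2, 23 nL compound was pintooled; the signal was measured repeatedly during 40 h incubation.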

[2] = qHTS RealTime-Glo MT Cell Viability Assay in HEK293 cells - 40 hour (AID 1224874); conditions: RealTime-Glo luminescence; max response: stronger effect = lower value; further: nearly all actives have a fitted effect of over 50% in size
Procedure, shortened: (§1)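 Measured as luminescence from the same continuously cultured HEK293 wells at successive time points (0, 8, 16, 24, 32, 40 h) after compound addition. Reagent present from seeding; dosing at 5 h; incubation 37 C.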

[3] = A CellTox Green Cytotoxicity Assay to monitor cytotoxicity in HEK293 cells - 24 hour (AID 1224875); further: nearly all actives have a fitted effect of over 45% in size; further: potency means the concentration at half of the fitted maximal effect; on activity change: series mostly up to about 77 µM
Procedure, shortened: (§2)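 Homogeneous no-lysis format: HEK293 cell suspension mixed with CellTox Green reagent, seeded, incubated 5 h at 37 C/5% CO2, then dosed by pintool with compound in DMSO.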

[4] = A CellTox Green Cytotoxicity Assay to monitor cytotoxicity in HepG2 cells - 16 hour (AID 1224876); further: nearly all actives have a fitted effect of over 45% in size
Procedure, shortened: (§3)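 Fluorescent DNA-binding dye, 600 HepG2 cells/well, 5 h preincubation then compound in DMSO; same plates read at 0–40 h, 37 C.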

[5] = qHTS RealTime-Glo MT Cell Viability Assay in HepG2 cells - 32 hour (AID 1224877); further: nearly all actives have a fitted effect of over 55% in size
Procedure, shortened: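 Cell number in HepG2 cultures estimated from NanoLuc luminescence generated by metabolic reduction of a prosubstrate by living cells. The homogeneous, nonlytic format allowed repeated reads at 0, 8, 16, 24, 32 and 40 h of compound exposure.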

[6] = A CellTox Green Cytotoxicity Assay to monitor cytotoxicity in HepG2 cells - 24 hour (AID 1224878); further: nearly all actives have a fitted effect of over 45% in size
Procedure, shortened: as §3

[7] = A CellTox Green Cytotoxicity Assay to monitor cytotoxicity in HepG2 cells - 40 hour (AID 1224879); further: nearly all actives have a fitted effect of over 40% in size; further: potency means the concentration at half of the fitted maximal effect
Procedure, shortened: as §3

[8] = qHTS RealTime-Glo MT Cell Viability Assay in HEK293 cells - 0 hour (AID 1224880); further: top concentration of the series differs between compounds; nearly all actives have a fitted effect of over 45% in size
Procedure, shortened: as §1

[9] = A CellTox Green Cytotoxicity Assay to monitor cytotoxicity in HEK293 cells - 32 hour (AID 1224881); further: nearly all actives have a fitted effect of over 40% in size; further: potency means the concentration at half of the fitted maximal effect
Procedure, shortened: as §2

[10] = qHTS RealTime-Glo MT Cell Viability Assay in HepG2 cells - 8 hour (AID 1224873); further: nearly all actives have a fitted effect of over 55% in size
Procedure, shortened: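 Real-time viability: cells seeded at 600 per well together with NanoLuc and cell-permeant prosubstrate, compounds added after 5 h incubation. Luminescence tracked at 0, 8, 16, 24, 32 and 40 h of exposure.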
On the % scale 0 is the no-effect control and ±100 the full control effect.

C=Cc1ccccc1
inactive: Potency [1] | max response [2] 10.3% | Potency [3] | Potency [4] | Potency [5] | Potency [6] | Potency [7] | outcome [8] | Potency [9]

C[C@]12C(=O)OC(=O)[C@H]1[C@H]1C=C[C@@H]2C1
inactive: Potency [1] | max response [2] 10.7% | Potency [3] | Potency [4] | Potency [5] | Potency [6] | Potency [7] | outcome [8] | Potency [9]

C=O
inactive: Potency [1] | max response [2] -2.52% | Potency [3] | Potency [4] | Potency [5] | Potency [6] | Potency [7] | outcome [8] | Potency [9]

CC/C=C\CCOC(=O)CCCCC
inactive: Potency [1] | max response [2] -9.86% | Potency [3] | Potency [4] | Potency [5] | Potency [6] | Potency [7] | outcome [8]

COC(=O)c1ccc2cc(C(=O)OC)ccc2c1
inactive: activity change, negative = cytotoxicity [1] -1.54% [at 15.8 µM] | max response [2] -1.06% | activity change [3] 4.58% [at 15.8 µM, stronger effect = higher value] | cytotoxicity increase [4] -13.5% [at 15.8 µM] | activity change, negative = cytotoxic [5] 0.0732% [at 15.8 µM] | cytotoxicity [6] -14.4% [at 15.8 µM] | cytotoxicity increase [7] -18% [at 15.8 µM] | activity change, negative = cytotoxicity [8] 3.21% [at 15.8 µM] | cytotoxicity increase [9] 1.19% [at 15.8 µM]

CCOC(=O)c1cc(=O)c2c(OCC(COc3cccc4oc(C(=O)OCC)cc(=O)c34)OC(=O)[C@@H](N)CCCCN)cccc2o1
inactive: Potency [1] | outcome [10] | Potency [4] | Potency [5] | Potency [6] | Potency [7] | outcome [8] | Potency [9]

CC1CN(c2ccccc2)NC1=O (stereo unspecified)
inactive: Potency [1] | outcome [10] | Potency [3] | Potency [4] | Potency [5] | Potency [6] | Potency [7] | outcome [8] | Potency [9]

OCCN(CCO)CCN(CCO)CCO
inactive: Potency [1] | outcome [10] | Potency [3] | Potency [4] | Potency [5] | Potency [6] | Potency [7] | outcome [8] | Potency [9]

O=S(=O)(O)C(F)(F)F
inactive: Potency [1] | max response [2] 7.92% | Potency [3] | Potency [4] | Potency [5] | Potency [6] | Potency [7] | outcome [8] | Potency [9]

CCc1cc2cc(OC)c(OC)cc2c(Cc2ccccc2)n1
active: Potency [1] 16.9 µM
inactive: outcome [10] | Potency [3] | Potency [5] | outcome [8] | Potency [9]

CC(C)(C)c1cccc(O)c1
inactive: Potency [1] | outcome [10] | Potency [3] | Potency [4] | Potency [5] | outcome [8] | Potency [9]

CO[C@@]1(NC(=O)CSCC#N)C(=O)N2C(C(=O)O)=C(CSc3nnnn3C)CS[C@@H]21
inactive: Potency [1] | outcome [10] | Potency [3] | Potency [4] | Potency [5] | Potency [6] | Potency [7] | outcome [8] | Potency [9]

CCN(CC)CCNC(=O)COc1ccc(Cl)cc1
inactive: Potency [1] | outcome [10] | Potency [3] | Potency [5] | Potency [7] | outcome [8] | Potency [9]

CCOC(=O)CS
inactive: Potency [1] | outcome [10] | Potency [3] | Potency [4] | Potency [5] | Potency [6] | Potency [7] | outcome [8] | Potency [9]

OCc1ccccc1O
inactive: Potency [1] | max response [2] -16.1% | Potency [3] | Potency [4] | Potency [5] | Potency [6] | Potency [7] | outcome [8] | Potency [9]

CCCCNc1cc(C(=O)O)cc(S(N)(=O)=O)c1Oc1ccccc1
inactive: Potency [1] | outcome [10] | Potency [5] | Potency [6] | Potency [7] | outcome [8] | Potency [9]

CCCOc1ccc2c(c1)CC[C@@H]1[C@@H]2CC[C@]2(C)C(OC)CC[C@@H]12 (stereo partly specified)
inactive: Potency [1] | max response [2] 6.13% | Potency [3] | Potency [4] | Potency [5] | Potency [6] | Potency [7] | outcome [8] | Potency [9]

NNS(=O)(=O)c1ccc(Oc2ccc(S(=O)(=O)NN)cc2)cc1
inactive: Potency [1] | outcome [10] | Potency [4] | Potency [5] | Potency [6] | Potency [7] | outcome [8] | Potency [9]

CC(C)=CCCC(C)CCOC=O (stereo unspecified)
inactive: Potency [1] | max response [2] 13.4% | Potency [3] | Potency [4] | Potency [5] | Potency [6] | Potency [7] | outcome [8] | Potency [9]

CC(=O)Nc1ccc(C)c(Cl)c1
inactive: Potency [1] | outcome [10] | Potency [3] | Potency [4] | Potency [5] | Potency [6] | Potency [7] | outcome [8] | Potency [9]

COc1nc(C)nc(NC(=O)NS(=O)(=O)c2ccccc2OCCCl)n1
inactive: Potency [1] | max response [2] 6.36% | Potency [3] | Potency [4] | Potency [5] | Potency [6] | Potency [7] | outcome [8] | Potency [9]

CN1CCN(c2c(F)cc3c(=O)c(C(=O)O)cn4c3c2SCC4)CC1
inactive: Potency [1] | outcome [10] | Potency [3] | Potency [4] | Potency [5] | Potency [6] | Potency [7] | outcome [8] | Potency [9]

CN1C(=O)CC(c2ccccc2)C1=O (stereo unspecified)
inactive: Potency [1] | outcome [10] | Potency [4] | Potency [5] | Potency [6] | Potency [7] | outcome [8] | Potency [9]

CCCCc1ccc2nc(NC(=O)OC)[nH]c2c1
inactive: Potency [1] | outcome [10] | Potency [3] | Potency [4] | Potency [5] | Potency [6] | outcome [8] | Potency [9]
active: Potency [7] 0.338 µM

CCCCCCCCc1ccc(S(=O)(=O)O)cc1
inactive: Potency [1] | outcome [10] | Potency [5] | outcome [8]
active: Potency [3] 48.6 µM | Potency [9] 54.5 µM

COc1ccccc1OCC(O)COC(N)=O (stereo unspecified)
inactive: Potency [1] | max response [2] 12.1% | Potency [3] | Potency [4] | Potency [5] | Potency [6] | Potency [7] | outcome [8] | Potency [9]

CCCCCCn1c(=O)c2c(ncn2C)n(C)c1=O
inactive: Potency [1] | max response [2] -1.75% | Potency [3] | Potency [4] | Potency [5] | Potency [6] | Potency [7] | outcome [8] | Potency [9]

CC1=C2[C@H](/C=C(\C)C(=O)O)CC[C@@H](C)[C@H]2CC1
inactive: outcome [10] | Potency [4] | Potency [5] | Potency [6] | Potency [7] | outcome [8]
active: Potency [1] 36 µM

CCCCCOc1ccc(C2SC(=O)NC2=O)cc1OCC (stereo unspecified)
inactive: Potency [1] | outcome [10] | Potency [3] | Potency [5] | outcome [8] | Potency [9]

CN1CCN(c2c(F)cc3c(=O)c(C(=O)O)cn(CCF)c3c2F)CC1
inactive: Potency [1] | outcome [10] | Potency [4] | Potency [5] | Potency [6] | Potency [7] | outcome [8]

CCCCN1C[C@H](O)[C@@H](O)[C@H](O)[C@H]1CO
inactive: Potency [1] | max response [2] 5.15% | Potency [3] | Potency [4] | Potency [5] | Potency [6] | Potency [7] | outcome [8] | Potency [9]

CCCN(CCC)C(=O)C(CCC(=O)O)NC(=O)c1ccccc1 (stereo unspecified)
inactive: Potency [1] | max response [2] 3.51% | Potency [3] | Potency [4] | Potency [5] | Potency [6] | Potency [7] | outcome [8] | Potency [9]

CCCS(=O)c1ccc2nc(NC(=O)OC)[nH]c2c1 (stereo unspecified)
active: Potency [7] 12 µM
inactive: Potency [1] | outcome [10] | Potency [3] | Potency [4] | Potency [5] | Potency [6] | outcome [8] | Potency [9]

CN(C)CCOc1ccccc1Cc1ccccc1
inactive: Potency [1] | outcome [10] | Potency [3] | Potency [5] | outcome [8] | Potency [9]

C=CCCC=C
inactive: Potency [1] | Potency [3] | Potency [4] | Potency [5] | Potency [6] | Potency [7] | outcome [8] | Potency [9]

NC(Cc1ccc(F)cc1)C(=O)O (stereo unspecified)
inactive: activity change, negative = cytotoxicity [1] 1.36% [at 6.97 µM] | activity change [3] 11.7% [at 6.97 µM, stronger effect = higher value] | cytotoxicity increase [4] 8.03% [at 6.97 µM] | activity change, negative = cytotoxic [5] -6.06% [at 6.97 µM] | cytotoxicity [6] 7.85% [at 6.97 µM] | cytotoxicity increase [7] 7.77% [at 6.97 µM] | activity change, negative = cytotoxicity [8] -1.64% [at 6.97 µM] | cytotoxicity increase [9] 12.7% [at 6.97 µM]

CC1(C)C(=O)N(Cl)C(=O)N1Br
inactive: outcome [10] | max response [2] 17% | Potency [3] | Potency [4] | Potency [5] | Potency [6] | Potency [7] | outcome [8] | Potency [9]

C[C@@H]1CN(c2c(F)c(F)c3c(=O)c(C(=O)O)cn(C4CC4)c3c2F)C[C@H](C)N1
inactive: activity change, negative = cytotoxicity [1] 0.662% [at 15.8 µM] | max response [2] 10.3% | cytotoxicity increase [4] -10.9% [at 15.8 µM] | activity change, negative = cytotoxic [5] 0.371% [at 15.8 µM] | cytotoxicity [6] -13.2% [at 15.8 µM] | cytotoxicity increase [7] -9.16% [at 15.8 µM] | activity change, negative = cytotoxicity [8] 0.0765% [at 15.8 µM] | cytotoxicity increase [9] -0.134% [at 15.8 µM]

CC1(O)CSC(C)(O)CS1 (stereo unspecified)
inactive: outcome [10] | max response [2] 5.86% | Potency [3] | Potency [4] | Potency [5] | Potency [6] | Potency [7] | outcome [8] | Potency [9]

O=C(Cl)c1cccc([N+](=O)[O-])c1
inactive: outcome [10] | max response [2] 3.57% | Potency [3] | Potency [4] | Potency [5] | Potency [6] | Potency [7] | outcome [8] | Potency [9]

CC(=O)O[C@H]1CC[C@@]2(C)C(=CC[C@@H]3[C@@H]2CC[C@]2(C)C(C(C)=O)=CC[C@@H]32)C1
inactive: outcome [10] | max response [2] -20.5% | Potency [3] | Potency [4] | Potency [5] | Potency [6] | Potency [7] | outcome [8] | Potency [9]

Oc1ccccc1C=NCc1ccccc1
inactive: outcome [10] | max response [2] 1.18% | Potency [3] | Potency [4] | Potency [5] | Potency [6] | Potency [7] | outcome [8] | Potency [9]

Cc1ccc(C)c(N)c1
inactive: Potency [1] | max response [2] 4.84% | Potency [4] | Potency [5] | Potency [6] | Potency [7] | outcome [8] | Potency [9]

CCCCNC(=S)NCCCC
inactive: outcome [10] | max response [2] -21.7% | Potency [3] | Potency [4] | Potency [5] | Potency [6] | Potency [7] | outcome [8] | Potency [9]
